From PubChem BioAssay
Shown is part of a subset that was picked to be rich in hits.
Cycloheximide cs: Cycloheximide Counterscreen for Small Molecule Inhibitors of Shiga Toxin; cell reporter, cycloheximide protein synthesis inhibition counterscreen; max response, %; 300,000 compounds, 12% hits; AID 2314, 2010; in the data active = max response mostly above about 13%, no sharp cut-off; inactive = mostly below about 14%; note: read at 38.3 µM for the half of the compounds with a filed dose; 0% is about no effect
Giardia FBPA inh: qHTS Assay for Inhibitors of Fructose-1,6-bisphosphate Aldolase from Giardia Lamblia | A8B2U2 | purified Giardia FBPA | Potency, µM (titrated, usually from 59.6 µM), for inactives: at the highest dose activity, negative = inhibition, usual class: inhibitors | 290,000 compounds, 0.71% hits; note: potency is the fitted concentration of half-maximal effect; % is set by controls: 0 for no effect and ±100 for the full control effect; nearly all actives have a fitted effect of over 55% in size
Target sequence (A8B2U2 whole entry, looked up): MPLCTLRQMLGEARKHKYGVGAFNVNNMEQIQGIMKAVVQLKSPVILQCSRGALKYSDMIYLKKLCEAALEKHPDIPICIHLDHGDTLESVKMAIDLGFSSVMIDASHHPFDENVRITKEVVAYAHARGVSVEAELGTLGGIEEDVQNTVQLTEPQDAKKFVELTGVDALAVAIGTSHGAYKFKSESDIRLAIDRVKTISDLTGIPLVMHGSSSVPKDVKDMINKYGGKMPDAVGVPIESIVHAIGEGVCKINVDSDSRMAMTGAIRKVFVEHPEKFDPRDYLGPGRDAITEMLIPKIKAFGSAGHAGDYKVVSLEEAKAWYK
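40 nM FBPA preincubated 10 min at RT with compound (up to 57.5 uM final), then substrate plus GAPDH/TPI/NAD/arsenate coupling and diaphorase/resazurin added. Fluorescence read after 20 min at RT, 525/598 nm.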
TbPYK inhibitor: qHTS of Trypanosoma Brucei Inhibitors | 410,000 compounds, 0.12% hits | pyruvate kinase (Trypanosoma brucei), Q57TT1 | TbPYK enzyme, Kinase-Glo Plus ATP luminescence, 45 min | Potency, µM (top dose mostly 76.8 µM), for the others: at the top dose activity, negative = inhibition, hits mostly inhibitors; note: potency is the fitted concentration of half-maximal effect; % is set by controls: 0 for no effect and ±100 for the full control effect; nearly all actives have a fitted effect of over 50% in size
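Luminescence from Kinase-Glo Plus, added after a 45-minute room-temperature reaction, served as the end-point read-out. The enzyme and substrate were preincubated with compound before ADP (130 uM final) initiated turnover. Concentration-effect curves came from normalized qHTS data.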
LmPK inhibitor: qHTS Assay for Inhibitors of Leishmania Mexicana Pyruvate Kinase (LmPK). purified LmPK, Kinase-Glo ATP luminescence, 1 h. Potency, µM (highest dose often 57.5 µM), without a hit: at the top dose activity change, negative = inhibition, usual class: inhibitors. 290,000 compounds, 0.37% hits. AID 1721, 2009; note: potency is the fitted concentration of half-maximal effect; % is set by controls: 0 for no effect and ±100 for the full control effect
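Kinase-Glo luminescence read after 1 h RT reaction of 0.1 nM LmPK with 0.5 mM PEP and 0.1 mM ADP. Activity scaled between uninhibited and enzyme-free controls.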
RE007 growth inh: qHTS Assay for Inhibitors of the HIV-1 protein Vpr | S. pombe RE007 Vpr strain, BacTiter-Glo ATP luminescence, 24 h | Potency, µM (top dose mostly 92.2 µM), without a hit: at the highest dose activity change, negative = less growth, hits mostly inhibitors | 360,000 compounds, 0.21% hits | AID 651644, 2012; active = well fitted falling curve with a large enough effect; inconclusive = small, poorly fitted or top-dose-only effect; inactive = no such curve, though single readings can be large or run the other way; note: potency is the fitted concentration of half-maximal effect; % is set by controls: 0 for no effect and ±100 for the full control effect; nearly all actives have a fitted effect of over 50% in size
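Fission yeast RE007 carrying one integrated HIV-1 vpr copy, seeded at OD 0.01 in PMG+AL medium with 23 nL pinned compound. Grown 24 h at 30 degrees; viability read by BacTiter-Glo luminescence after 5 min.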
Shiga toxin inh: A qHTS for Small Molecule Inhibitors of Shiga Toxin | Vero cells, Shiga toxin protein synthesis inhibition reporter | inhibition, % at 38.7 µM | 290,000 compounds, 9.2% hits | AID 2315, 2010; in the data active = inhibition mostly above about 28%, no sharp cut-off; inactive = mostly below about 43%; note: 0% is about no effect
* = called active by the depositor; ? = inconclusive; . = no result shown; [ ] = dose if it differs, or a comment. Unless noted, calls come from the whole dose curve; as a rule, active = well fitted curve in the direction sought with a large enough effect; inconclusive = small, poorly fitted or top-dose-only effect, or another doubt; inactive = no such curve, though single readings can be large; an effect the other way counts as inactive or inconclusive.

SMILES	Cycloheximide cs	Giardia FBPA inh	TbPYK inhibitor	LmPK inhibitor	RE007 growth inh	Shiga toxin inh
NC(N)=NCCC[C@H](N)C(=O)N1CCC[C@H]1C(=O)N1CCC[C@H]1C(=O)NCC(=O)N[C@@H](Cc1ccccc1)C(=O)N[C@@H](CO)C(=O)N1CCC[C@H]1C(=O)N[C@@H](Cc1ccccc1)C(=O)O	1	2%	.	.	.	-4
COc1ccccc1N1CCN(C(=O)c2ccc3c(c2)N(Cc2cc(C)ccc2C)C(=O)c2ccccc2S3(=O)=O)CC1	.	.	7%	.	.	.
CCC(=O)N/C(N)=N/c1nc2ccccc2o1	61*	-21%	-7%	-9%	-1%	85*
Cc1ccc(Cl)cc1NC(=O)CCc1c(C)nc2c3cccnc3nn2c1C	.	.	2%	.	.	.
COC(=O)Cc1ccc(NC(=O)c2ccccc2Cl)cc1	28*	-4%	0%	-3%	25%	35
Cc1ccc(-c2cc(C(F)F)nc(NCC3CCCO3)n2)cc1 (configuration not stated)	16*	0%	-16%	2%	20µM*	48*
CC(=O)[C@@]1(O)CC[C@H]2C3CCC4=CC(=O)CC[C@]4(C)C3CC[C@@]21C (some centres not stated)	.	-2%	.	.	.	.
CCOc1ncccc1C(=O)OCc1ccc(C(=O)OC)o1	5	-1%	-4%	-1%	1%	-9
CC(C)CCNC(=O)c1ccc(Cn2c(SCC(N)=O)nc3ccccc3c2=O)cc1	.	.	-2%	.	.	.
Cc1ccc(/C=C2\CCOC2=O)cc1	12*	1%	-1%	-3%	-7%	15
CCCc1cc(=O)oc2cc(OCC(=O)Nc3ccccn3)ccc12	25*	.	-4%	-14%	-11%	67*
COc1ccc(N2CCN(c3nc4ccccn4c(=O)c3C=O)CC2)cc1	13*	-12%	-10%	1%	14%	16
COc1ccccc1OCC(=O)NCC(c1ccc(Cl)cc1)N1CCCCC1 (configuration not stated)	.	.	-5%	.	.	.
CSc1cccc(NC(=O)COc2ccccc2C)c1	16*	3%	-1%	2%	-23%	47*
Cc1nn(-c2ccc(N3CCCCC3)nn2)c(C)c1CCC(=O)Nc1ccc(F)cc1F	.	.	-2%	.	.	.
COc1ccc2cc(C(=O)NCc3ccco3)c(=O)oc2c1	33*	4%	-4%	-4%	-4%	60*
CCOc1cc(S(=O)(=O)NCc2ccc(OC)cc2)c(OCC)cc1-n1cnnn1	-1	-4%	2%	-8%	11%	-4
Cc1cc(N/N=C/c2ccc3c(c2)OCO3)nc2ccccc12	47*	-7%	-7%	-3%	-12%	79*
Cc1ccc2c(CNCCc3ccccc3)c(C(=O)O)n(Cc3ccccc3C)c2c1	.	.	1%	.	.	.
COc1cc(NC(=O)CSc2ccc(-c3sc(-c4ccccc4)nc3C)nn2)cc(OC)c1	.	.	2%	.	.	.
Cc1ccc2c(Cl)c(C(=O)Nc3ccc4c(c3)OCO4)sc2c1	19*	0%	-4%	-11%	12%	91*
COc1cc(/C=N/NC(=O)c2ccncc2)ccc1OC(C)=O	-2	-12%	-2%	-3%	-11%	-11
O=C1c2ccccc2NC(c2ccc(O)cc2)N1c1ccccc1 (configuration not stated)	36*	3%	-1%	-1%	1%	58*
CCCCNC(=S)Nc1ccc2nc3n(c(=O)c2c1)CCCCC3	22*	6%	-10%	-1%	-8%	16
C/C(=N\NC(=O)CSCc1ccc(Cl)cc1)c1ccc(NC(=O)c2ccccc2)cc1	23*	-1%	5%	0%	5%	21
SMILES	Cycloheximide cs	Giardia FBPA inh	TbPYK inhibitor	LmPK inhibitor	RE007 growth inh	Shiga toxin inh
COC(=O)c1sc(C(=O)OC)c(C(=O)OC)c1C(=O)OC	-4	7%	-4%	0%	0%	-3
CSCCC(NC(=O)OC(C)(C)C)C(=O)Oc1ccc2c(=O)c(-c3ccc4c(c3)OCCO4)coc2c1 (configuration not stated)	36*	-11%	6%	-16%	-13%	83*
C[C@H]1COC(=O)[C@H](Cc2ccccc2)NC(=O)[C@@H](C)COC(=O)[C@H](Cc2ccccc2)NC1=O	.	1%[12.9 µM]	.	.	.	.
O=C(NC(=S)Nc1ccccc1)c1csnn1	22*	-22%	-3%	-4%	-4%	27
COc1cccc(C(=O)Nc2nnc(-c3ccccc3)s2)c1OC	43*	-16%	-1%	-5%	-4%	41*
CCc1cc(-c2n[nH]c(C)c2-c2ccc3c(c2)OCCO3)c(O)cc1O	5	-25%	0%	.	.	-12
Cc1ccc(C(=O)N2c3ccc(C)cc3C(C)(c3ccccc3)CC2(C)C)cc1 (configuration not stated)	.	.	-1%	.	.	.
O=C(NC(=S)NCC1CCCO1)c1ccccc1Br (configuration not stated)	16	0%	-4%	0%	-5%	9
O=C(Nc1ccc(Cl)cc1)N1CCSc2ccccc21	35*	-15%	-13%	-1%	-8%	27
O=S(=O)(Nc1ccc2c(c1)nc1n2CCN(Cc2ccccc2)C1)c1ccccc1	117*	5%	-3%	-1%	-13%	111*
CC(=O)Oc1cccc(C(=O)Nc2ccc(NC(=O)c3cccs3)cc2)c1	42*	9%	3%	3%	2%	163*
COc1cc(OC)c(NC2(c3ccccc3)C(=O)c3ccccc3C2=O)cc1Cl	.	.	-6%	.	.	.
Cc1oc2ccc(OCc3ccc(Cl)cc3)cc2c1C(=O)O	27*	-22%	2%	4%	15%	87*
COc1ccc(C(=O)O/N=C(/C)c2cccs2)cc1	34*	-8%	25µM*	3.5µM*	40µM*	61*
Cc1nc(SCc2ccc(F)cc2)n[nH]1	9	-1%	-4%	6%	6%	41
O=C(Cc1ccccn1)Nc1ccccc1	-1	-7%	1%	1%	-2%	18
COc1ccc2[nH]c(-c3ccccc3)cc2c1	74*	-11%	-1%	-10%	?	88*
COC(=O)c1ccc(NC(=O)c2nn(C)c3c2CS(=O)(=O)c2ccccc2-3)cc1	.	.	1%	.	.	.
CCc1nn2c(=O)cc(COC(=O)c3ccccc3NC(=O)COc3ccc(F)cc3)nc2s1	.	.	-2%	.	.	.
CCOc1ccc(C(=O)NCC(=O)OCc2csc(-c3ccccc3)n2)cc1	15	0%	1%	0%	3%	3
CCc1nnc(NC(=O)CSc2ncc(-c3ccccc3)[nH]2)s1	38*	2%	-3%	2%	24%	20
